Experimental data as given in PubChem BioAssay.
A number with no mark means an inactive call. The source made the active and inactive calls.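 The calls were made as follows: active = thallium flux through the channel raised or lowered by more than 3 SD from vehicle-only wells, actives on both sides; inactive = the rest.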

Tests used:
Assay in all cases: BK channel mutant inhibitors and activators – cell-based, U2OS BacMam, thallium flux, beta subunits, selectivity assay, profiling panel (AID 1259406);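 also: initial slope of Thallos dye fluorescence rise after thallium is added; log ratio against the mean of 0.3% DMSO vehicle wells on the same plate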
F380Y/beta2Delta = conditions: U2OS BacMam BK variants, at 30 µM
F380Y/beta4 = conditions: U2OS BacMam BK variants, at 30 µM
[1] = biological target: Calcium-activated potassium channel subunit alpha-1 (Homo sapiens) + Leucine-rich repeat-containing protein 26 (Homo sapiens) (UniProt Q12791+Q2I0M4); conditions: U2OS BacMam BK variants, F380Y/Slo1WT/gamma1, at 30 µM
R275C = conditions: U2OS BacMam BK variants, at 30 µM
R275C/beta1 = conditions: U2OS BacMam BK variants, at 30 µM
R275C/beta2Delta = conditions: U2OS BacMam BK variants, at 30 µM
R275C/beta4 = conditions: U2OS BacMam BK variants, at 30 µM
R275C/Slo1WT/beta2 = conditions: U2OS BacMam BK variants, at 30 µM

Chain of Calcium-activated potassium channel subunit alpha-1 (Homo sapiens) + Leucine-rich repeat-containing protein 26 (Homo sapiens) (Q2I0M4 whole entry, looked up, one chain of several): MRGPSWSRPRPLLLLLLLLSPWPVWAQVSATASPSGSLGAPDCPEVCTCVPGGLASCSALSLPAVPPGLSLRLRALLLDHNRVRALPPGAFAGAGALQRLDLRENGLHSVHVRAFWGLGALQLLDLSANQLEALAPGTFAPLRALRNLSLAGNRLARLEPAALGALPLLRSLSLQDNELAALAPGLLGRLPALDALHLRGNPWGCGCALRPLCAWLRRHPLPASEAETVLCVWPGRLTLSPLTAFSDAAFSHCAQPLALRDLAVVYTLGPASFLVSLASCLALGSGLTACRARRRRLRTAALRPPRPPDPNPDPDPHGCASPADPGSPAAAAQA

Compound	log fold change Tl+ flux (F380Y/beta2Delta)	log fold change Tl+ flux (F380Y/beta4)	log fold change Tl+ flux [1]	log fold change Tl+ flux (R275C)	log fold change Tl+ flux (R275C/beta1)	log fold change Tl+ flux (R275C/beta2Delta)	log fold change Tl+ flux (R275C/beta4)	log fold change Tl+ flux (R275C/Slo1WT/beta2)
Cc1nc2n(c(=O)c1CCN1CCC(c3noc4cc(F)ccc34)CC1)CCCC2	-0.0407	-0.0446	-0.0848	-0.134 (active)	-0.00526	-0.0361	-0.0132	0.0103
CCN1CCN(c2cc3c(cc2F)c(=O)c(C(=O)O)cn3C2CC2)CC1	-0.0171	0.015	0.00572	-0.0438	0.0122	0.0322	0.0288	0.165 (active)
Nc1nnc(-c2cccc(Cl)c2Cl)c(N)n1	-0.0167	-0.0171	0.000443	0.00303	0.00854	0.0465	-0.0247	-0.000749
CCN(CC)CCNC(=O)c1cc(Cl)c(N)cc1OC	-0.0588	-0.0267	0.0156	0.0337	-0.0145	-0.0122	-0.0991	-0.0439
CN1CCC(=C2c3ccccc3C=Cc3ccccc32)CC1	0.14 (active)	0.137 (active)	-0.0742	-0.0182	0.194 (active)	0.144 (active)	0.0955 (active)	0.0256
Brc1c(NC2=NCCN2)ccc2nccnc12	-0.06	-0.0578	-0.0163	-0.0123	0.0524	-0.0061	0.0292	0.0556
Cc1ccnc2c1NC(=O)c1cccnc1N2C1CC1	0.0168	0.0216	-0.00356	-0.0605	-0.00377	0.0164	-0.0208	-0.00118
